Drawing on PubChem BioAssay (Tox21), this text covers outcome for 40 compounds.

Activity calls are given as the source filed them. Calls follow the shape of the dose curve; as a rule, active = well fitted cell-killing curve with a large enough effect in the repeat runs; inconclusive = weak or mixed curves, or effect the other way; inactive = flat fitted curve, though single readings scatter.

The assay is described as follows: qHTS assay to identify small molecule HDAC inhibitors - cell viability counter screen (AID 1259365). Also: nearly all actives have a fitted effect of over 50% in size. The settings on record: HCT-116 viability, CellTiter-Glo ATP luminescence, 2 h; series mostly up to 92.4 µM. From the text:
U.S. Tox21 Program National Center for Advancing Translational Sciences [NCATS] NIH Chemical Genomics Center [NCGC] U.S. Environmental Protection Agency [EPA] National Institutes of Environmental Health Sciences [NIEHS] National Toxicology Program [NTP] U.S. Food and Drug Administration [FDA] Tox21 Assay Overview: Histone deacetylases (HDACs) are a group of epigenetic enzymes that regulate gene expression by histone deacetylation. HDACs are capable of introducing epigenetic modifications and such aberrations contribute to the onset and progression of several human diseases, thus making HDACs a popular therapeutic target. For identifying endogenous class I/II HDAC inhibitors a homogenous, luminogenic HDAC I/II cell based assay was used to measure the relative activity of class I and II HDACs from cells. Wild type HCT-116 cells were used to screen Tox21 compound libraries for identifying class I/II HDAC inhibitors.
Tox21 Assay Protocol Summary: HCT-116 cells were dispensed at 1,500 per well in 5uL of culture medium into white solid bottom 1536-well plates (Greiner Bio-One, Monroe, NC) using a Multidrop Combi (Thermo Scientific, Waltham, MA) dispenser. The assay plates were incubated at 37 C and 5% CO2 for an overnight, and then 23nL of compounds dissolved in DMSO and positive control were transferred using a Pintool station (Wako, San Diego, CA). The assay plates were incubated at 37C and 5% CO2 for 2hr. After compound treatment, 4uL of CellTiter-Glo reagent (Promega Corporation, Madison, WI) was added to each well of the assay plates using Flying Reagent Dispenser (FRD, Aurora Discovery, San Diego, CA) and incubated the assay plates at room temperature for 30min. The luminescence signal was quantified using a ViewLux plate reader (Perkin Elmer, Shelton, CT).
As to `COCC(C)N` (stereo not given), the result was inactive.

As for `CCCCCCCC(=O)OCC(O)CO` (stereo not given), the compound was called inactive.

Turning to `Cc1cccc(C)c1O`, the result was inactive.

In the case of `C[C@]12C[C@H](O)[C@H]3[C@@H](CCC4=CC(=O)CC[C@@]43C)[C@@H]1CC[C@@H]2C(=O)CO`, the compound was called inactive.

With `CC1(C)O[C@@H]2[C@@H](CO[C@@]3(COS(N)(=O)=O)OC(C)(C)O[C@@H]23)O1`, the outcome was inactive.

`CC(=O)Oc1ccccc1C(=O)O`: the call was inactive.

Take `COCCOCCOC`: the compound was called inactive.

Take `Cc1cnc(NC(=O)C2=C(O)c3ccccc3S(=O)(=O)N2C)s1`: the compound was classed as inactive.

With `CCc1cc(C(N)=S)ccn1`, the compound was classed as inactive.

As to `COC1=CC(=O)C[C@@H](C)[C@]12Oc1c(Cl)c(OC)cc(OC)c1C2=O`, the call was inactive.

`O=C(OCc1ccccc1)c1ccccc1`: the compound was classed as inactive.

For `COc1ccccc1NC(=O)CC(C)=O`, the result was inactive.

With `CC(C)Cc1ccc(C(C)C(=O)O)cc1` (stereo not given), the compound was classed as inactive.

With `COC(=O)C1CCC(C(=O)OC)CC1` (stereo not given), the outcome was inactive.

With `CCCCCCCCCCCCCC(=O)OC(C)C`, the call was inactive.

As to `Cc1c(N(C)C)c(=O)n(-c2ccccc2)n1C`, the compound was classed as inactive.

As to `C[C@]12C=CC(=O)C=C1CC[C@@H]1[C@@H]2C(=O)C[C@@]2(C)[C@H]1CC[C@]2(O)C(=O)CO`, the call was inactive.

With `CCCCCCCCCCCCCCCCCC(=O)OCC(O)CO` (stereo not given), the compound was classed as inactive.

As for `CCN(CC)CCOC(=O)c1ccc(N)cc1`, the compound was called inactive.

`CCn1cc(C(=O)O)c(=O)c2ccc(C)nc21`: the compound was classed as inactive.

Turning to `NC(=O)c1ccc([N+](=O)[O-])cc1Cl`, the outcome was inactive.

For the compound `Nc1cccc(N)c1`, the compound was called inactive.

Turning to `N[C@@H](Cc1c[nH]c2ccc(O)cc12)C(=O)O`, the compound was called inactive.

Consider `C[C@]12CC[C@@H]3c4ccc(O)cc4CC[C@H]3[C@@H]1CCC2=O`, for which the call was inactive.

Turning to `OC[C@@H](O)[C@@H](O)[C@H](O)[C@H](O)CO`, the call was inactive.

In the case of `COc1cc2c(c(OC)c1OC)-c1ccc(OC)c(=O)cc1[C@@H](NC(C)=O)CC2`, the outcome was inactive.

In the case of `C#C[C@]1(O)CC[C@H]2[C@@H]3CCC4=CC(=O)CC[C@@H]4[C@H]3CC[C@@]21CC`, the result was inactive.

Take `CC(=O)CCC(C)C`: the call was inactive.

In the case of `Oc1cccc(O)c1`, the result was inactive.

For the compound `O=C(O)CN(CC(=O)O)CC(=O)O`, the compound was called inactive.

`Cc1c(N(C)CS(=O)(=O)O)c(=O)n(-c2ccccc2)n1C`: the compound was called inactive.

With `CCCCNC(=O)NS(=O)(=O)c1ccc(N)cc1`, the result was inactive.

With `C1CNCCN1`, the compound was classed as inactive.

On to `O=C(O)CCCCC1CCSS1` (stereo not given), for which the outcome was inactive.

On to `Nc1ccc(N=Nc2ccccc2)c(N)n1`, for which the call was inactive.

Turning to `O=c1cc[nH]c(=O)[nH]1`, the outcome was inactive.

`COC(=O)c1ccc(O)cc1`: the compound was called inactive.

Turning to `CCCCOC(=O)CCCCCCCCC(=O)OCCCC`, the outcome was inactive.

With `CN/C(=C\[N+](=O)[O-])NCCSCc1ccc(CN(C)C)o1`, the outcome was inactive.

Consider `CCCCOCCOCCOC(C)=O`, for which the result was inactive.
